Reference: PubChem BioAssay AID2326 (National Center for Advancing Translational Sciences (NCATS), 2010)
Among all 270,000 compounds or so, about 1,100 (0.41%) were called active. Not shown: some 3% with an inconclusive outcome. The sample holds actives, similar compounds and a random draw of the others, so the mix is not that of the screen. The call rests on the fitted dose curve.
Potency means the concentration at half of the fitted maximal effect.

Test: qHTS Assay for Inhibitors of Influenza NS1 Protein Function; further: actives are rising curves; nearly all actives have a fitted effect of over 50% in size
Conditions: series mostly up to 46.1 µM; activity, positive = more growth: at the top concentration
Procedure, shortened: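 Compounds were scored for reversing the slow growth caused by influenza A NS1 in S. cerevisiae, measured by optical density at 600 nm. Assay medium contained 2% galactose at pH 6.0; NS1-free yeast of the same strain were the positive control.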
For Cc1ccc(NC(=S)Nc2ccc(F)cc2)cc1, the “activity, positive = more growth” value was -5.2% (inactive). In the case of CCC(NC(=O)c1cc(COc2ccc(F)c(F)c2)on1)c1ccncc1 (centres undefined), the “activity, positive = more growth” value is reported as -3.92% (inactive). With COc1ccc(-n2nc(C(=O)NCC(=O)N3CCCCCC3)c3ccccc3c2=O)cc1Cl the “activity, positive = more growth” value was 20.2% (inactive). In the case of CC(=O)Nc1ccc(S(=O)(=O)Nc2cc(C)cn(Cc3ccc(C)cc3)c2=O)cc1, the “activity, positive = more growth” value is reported as -9.21% (inactive). In the case of FC(F)(F)C1CCCN(c2nsc3ccccc23)C1 (centres undefined), the “activity, positive = more growth” value is reported as -121% (inactive). With C/C=C/C(=O)Nc1nnc(C(C)C)s1 the “activity, positive = more growth” value was -1.95% (inactive). For CCC(=O)Nc1ccc(-c2ccc(N3CCCCC3)nn2)cc1, the “activity, positive = more growth” value was -6.81% (inactive). For S=C(Nc1cccc(Cl)c1)Nc1ccc2c(c1)OCCO2, the “activity, positive = more growth” value was -6.61% (inactive). For O=C(/C=C/c1ccc(Cl)c([N+](=O)[O-])c1)c1ccc(O)cc1, the “activity, positive = more growth” value was -3.76% (inactive). In the case of O=[N+]([O-])c1ccc(O)c(/C=N/Nc2ccccc2[N+](=O)[O-])c1, the “activity, positive = more growth” value is reported as -3.57% (inactive). For CC(=O)N1c2ccc(S(=O)(=O)N3CCCC(C(=O)Nc4cccc(F)c4)C3)cc2CC1C (centres undefined), the “activity, positive = more growth” value was 9.5% (inactive). For O=c1[nH]c(N2CCOCC2)nc2ccccc12, the “activity, positive = more growth” value was 24.1% (inactive). For COc1ccc(-c2nnc(SCC(=O)c3cccs3)o2)c(OC)c1, the “activity, positive = more growth” value was -11.8% (inactive). In the case of Cc1ccccc1C(OCC(O)CN1CCCCC1CCO)c1ccccc1 (centres undefined), the Potency is reported as 4.47 µM (active). For COc1ccc(C(C(=O)NC2CCCCC2)N(C(=O)Cc2c[nH]c3ccccc23)c2ccccc2)cc1OC (centres undefined), the Potency was 11.2 µM (active). For O=C(CSc1nc2ccccc2c(=O)[nH]1)Nc1nc(-c2ccc(Br)cc2)cs1, the “activity, positive = more growth” value was 13.7% (inactive). In the case of Cc1ccc(C(=O)Nc2nnc(C3=COCCO3)o2)cc1C, the “activity, positive = more growth” value is reported as 1.01% (inactive). For CC(C(=O)O)N1C(=O)c2cccc3cccc1c23 (centres undefined), the Potency was 14.1 µM (active). In the case of COCc1nc2ccccc2n1Cc1ccccc1Br, the Potency is reported as 2.82 µM (active). For Cc1ccsc1/C=N/NC(=O)Cc1cc(=O)[nH][nH]1, the “activity, positive = more growth” value was 14.1% (inactive). In the case of COc1cccc(OCc2cc(C(=O)N3CCN(C(=O)c4ccco4)CC3)no2)c1, the “activity, positive = more growth” value is reported as -6.93% (inactive). In the case of CSc1ccccc1OCc1cc(C(=O)N2C[C@H]3CC[C@H]2C3)no1, the “activity, positive = more growth” value is reported as -47% (inactive). In the case of COc1cccc(CN(C)CC(O)COC(c2ccccc2)c2ccccc2C)c1 (centres undefined), the “activity, positive = more growth” value is reported as 2.51% (inactive). With CCCCNC(=O)N(O)C1N(/N=C/c2ccccc2O)C(=S)SC1(C)C (centres undefined) the “activity, positive = more growth” value was -46% (inactive). In the case of CCc1ccc(OCC2c3cc(OC)c(OC)cc3CCN2C(C)=O)cc1 (centres undefined), the “activity, positive = more growth” value is reported as 5.89% (inactive). In the case of Cc1ccccc1C(=O)N1CCC(C(=O)Oc2ccc(C#N)cc2)CC1, the “activity, positive = more growth” value is reported as -1.02% (inactive). For COc1ccc(C(=O)/C=C/c2cccnc2)c(OC)c1, the “activity, positive = more growth” value was -15.2% (inactive). With Cc1cnc(NC(=O)c2ccc(Cl)nc2)s1 the “activity, positive = more growth” value was -1.39% (inactive). With Cc1nc(N2CCOCC2)sc1C(=O)NN the “activity, positive = more growth” value was 5.54% (inactive).
